# According to ChEMBL document CHEMBL3988442, “University of Dundee, Small-Polar-MMV Screening Library” (2021):
# Assays:
# [1] = biological target: T1, Aspartate--tRNA(Asp/Asn) ligase (Mycobacterium tuberculosis (strain ATCC 25618 / H37Rv)) (UniProt P9WFW3); assay: Assay for Asp RNA synthetase-1 from Mycobacterium tuberculosis; format: functional; parameters: scale not given: direction of the effect not stated beside the values; settings: 30 µM; also: in the data most compounds retested in dose-response had high values
# T1 sequence (whole entry): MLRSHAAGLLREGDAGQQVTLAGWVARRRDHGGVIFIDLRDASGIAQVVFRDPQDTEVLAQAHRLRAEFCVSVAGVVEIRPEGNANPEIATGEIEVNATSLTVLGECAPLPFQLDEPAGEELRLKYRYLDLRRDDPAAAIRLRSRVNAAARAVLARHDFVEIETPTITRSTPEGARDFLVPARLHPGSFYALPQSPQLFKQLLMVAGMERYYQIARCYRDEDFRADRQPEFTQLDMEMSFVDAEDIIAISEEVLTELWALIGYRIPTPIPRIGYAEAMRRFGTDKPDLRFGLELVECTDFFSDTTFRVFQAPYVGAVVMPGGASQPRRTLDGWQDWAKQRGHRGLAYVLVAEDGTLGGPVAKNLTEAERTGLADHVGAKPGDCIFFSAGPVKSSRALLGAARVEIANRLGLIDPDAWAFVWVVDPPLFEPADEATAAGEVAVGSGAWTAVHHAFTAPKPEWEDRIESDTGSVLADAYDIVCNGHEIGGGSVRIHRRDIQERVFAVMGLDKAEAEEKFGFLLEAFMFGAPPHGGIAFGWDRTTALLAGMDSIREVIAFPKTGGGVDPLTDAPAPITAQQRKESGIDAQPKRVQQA
# [2] = biological target: Shiga toxin 2 (Escherichia coli O157:H7) (UniProt P09385+P09386); assay: E. coli 0.157:H7 Shiga Toxin SOP - stx2 screening assay; format: functional; parameters: scale not given: direction of the effect not stated beside the values; settings: 30 µM
Structure (SMILES),Percent Effect [1] [%],Percent Effect [2] [%]
CNC(=O)CS(=O)(=O)C1CCN(S(=O)(=O)c2ccccc2Br)CC1,-6.53,-14
COc1c(C2CCCN2C(=O)Cc2c(C)noc2C)c(C)nn1C (configuration not stated),-3.25,6.14
CC(C)(C)C(O)CN1CCN(C(=O)c2cccc3ncccc23)CC1 (configuration not stated),0.278,-208
CCOCCC(=O)Nc1cccc(Oc2ccccn2)c1,5.81,-31.9
COCCN1CCc2cc(C(=O)N(C)C)c(NCC3CC3)nc2CC1,0.183,0.232
Cc1ccc(OCC(O)CN2CCC(Cn3cccn3)CC2)cc1 (configuration not stated),-1.46,-51.7
COc1ccc(CN2CC[C@@H](O)[C@@H]2Cc2ccccc2)cc1,-0.406,-47
Cc1cccc(-c2ccc(C(=O)NCC3CCOC3)c(=O)[nH]2)c1 (configuration not stated),7.65,15.2
CS(=O)(=O)NCC1CCCN(C(=O)COCc2ccccc2)C1 (configuration not stated),-6.12,-16.5
CSCc1cccc(C(=O)N2CCN(CC(C)O)CC2)c1 (configuration not stated),-0.819,7.3
CN(C)CCN1C[C@@H]2CN(C(=O)c3ccsc3)C[C@@H]2C1=O,-4.34,-40.9
Cc1cc(CN(C)C(=O)NC(C)c2nncn2C)no1 (configuration not stated),-3.43,6.65
c1cc(CN2Cc3nnn(CC4CC4)c3C(COCC3CC3)C2)co1 (configuration not stated),-1.45,-2.53
O=C(NCc1cncc2c1CCN(Cc1cccc(F)c1)C2)C1CC1,1.78,-32.2
CC(Oc1ccccc1C(F)(F)F)C(=O)NS(=O)(=O)C(C)C (configuration not stated),-4.49,4.69
CCc1c(C(=O)N2CCN(CC(N)=O)CC2)cnn1C(C)(C)C,-2.87,2.77
O=C1CC(c2ccncc2)C2(CCN(C(=O)c3ccc[nH]3)CC2)N1 (configuration not stated),-0.81,-8.09
Cc1ncsc1CN1C[C@@H](OCC2CC2)[C@H]2OCCC[C@H]21,-6.67,4.7
Cc1ccc(CNC(=O)CN2C=Nc3ccccc3S2(=O)=O)s1,-0.759,9.11
O=C(c1ccc(F)c(F)c1)N1CCCC(Nc2ccc(F)cc2)C1 (configuration not stated),0.212,11.2
CN(CCN1CCOCC1)C(=O)CCc1cccc(Cl)c1,-4.7,-13.5
c1cnc2c(c1)cc(C1CCOCC1)n2CCN1CCOCC1,3.26,4.5
CN(C)C(=O)COCc1cncc2c1CCN(Cc1nccn1C)C2,10.5,-47.9
Oc1ccc(N2CCN(Cc3cc4c(cc3Br)OCCO4)CC2)cc1,4.07,6.03
Cc1cc(CN2CCCC2c2noc(C3CC3)n2)c2ccccc2n1 (configuration not stated),2.68,9.51
COCC(=O)N1CCC(c2noc3nc(C)cc(C(F)(F)F)c23)CC1,3.71,-10.9

Structure (SMILES),Percent Effect [1] [%],Percent Effect [2] [%]
CC(CNC(=O)c1cccnc1Oc1cccnc1)N(C)C (configuration not stated),-3.18,-12.1
COCC1c2c(cnn2C)CCN1Cc1ccc(F)cc1 (configuration not stated),1.28,-4.17
Cc1ccc(-c2nc(CN3CCOC(c4ccccc4)C3)cs2)o1 (configuration not stated),-0.792,13
O=C(NC1CC1)[C@@H]1CCO[C@@H]2CCN(Cc3ccsc3)C[C@H]21,0.474,-0.513
NC(=O)c1nnn(-c2ccc(Br)cc2)n1,3.66,-41.8
CN(C)C(=O)CN1C(=O)CCC12CCN(Cc1cccn1C)CC2,4.89,0.848
Cc1cc(CN(Cc2cccs2)CC2CCCO2)no1 (configuration not stated),1.32,12.5
CCn1cc2c(n1)CN(CC1CC1)CC2COCC1CC1 (configuration not stated),-2.72,-2.1
CC(NC(=O)NCCCN1CCCCCC1)c1nncn1C (configuration not stated),2.07,-17.6
Cc1cc(C)n(C2CCCN(C(=O)c3ccc(F)cc3F)C2)n1 (configuration not stated),7.84,-0.315
CN(Cc1cncnc1)Cc1cn2c(n1)CN(C1CCOC1)CC2 (configuration not stated),7.69,-15.6
O=C(c1cccc2c1OCO2)N1CCCC1Cn1cccn1 (configuration not stated),3.69,29.5
Cn1ccc(CN2CCC(NC(=O)NC3CCCCC3)CC2)cc1=O,-0.833,-11.2
O=C(c1cccc(NCCO)c1)N1CCOCC1,7.13,-69.6
OCC1CCCN1c1cc(NCc2ccc(Cl)s2)ncn1 (configuration not stated),0.451,-31.6
COc1ccnc(N2CCN(C(=O)c3csc(C4CC4)n3)CC2)n1,-0.494,-2.7
O=C(c1ccccn1)N1CCN(c2ccc(-c3cccnc3)nn2)CC1,-6.42,-48.3
Cc1nc(C)n(CC2CCCN2Cc2ccn(-c3ccccc3)n2)n1 (configuration not stated),0.0463,-14.6
COc1ccccc1C(O)CNCc1c(C(C)C)nn(C)c1N(C)C (configuration not stated),-6.86,9.26
Cc1ccccc1C(=O)CN1C(=O)c2ccccc2CS1(=O)=O,0.881,-11.1
CC(=O)Nc1ccc(CNC2CC(=O)N(Cc3cccc(F)c3)C2)cc1 (configuration not stated),-2.06,-10.3
O=C(COCc1nc(-c2ccncc2)no1)N1CCCCCC1,10.6,-22.7
CN1CCN(c2ncnc3c2c(C(=O)NC2CC2)c2ccccn23)CC1,5.32,-14.4
c1cnnc(NCC2CN(CCN3CCCCC3)CCO2)c1 (configuration not stated),-4.13,-5.19
CCc1nccn1C1CCCN(C(=O)c2ccc3[nH]c(=O)[nH]c3c2)C1 (configuration not stated),-9.98,-46.4
CC(C)c1csc(C2CCCN(C(=O)c3ccc(=O)n(C)n3)C2)n1 (configuration not stated),-1.11,-6.52

Structure (SMILES),Percent Effect [1] [%],Percent Effect [2] [%]
CN1CCN(C(=O)c2cncc(CC3CCCN(C)C3)c2)CC1 (configuration not stated),-1.68,-19.2
CCC(=O)Nc1nnc(CCCOc2ccccc2)s1,-2.47,-12
CCc1ccc(C(=O)N2CCN(CCS(C)(=O)=O)CC2)o1,-3.52,24.9
O=C(Cn1cc(-c2ccccc2)ncc1=O)Nc1nnc[nH]1,-0.342,6.34
CC(=O)NC(C)CC(=O)NCc1cccnc1Oc1ccccc1C (configuration not stated),-4.43,2.41
CN(C)C(=O)[C@@H]1C[C@@H]2CCN(Cc3nccs3)C[C@@H]2O1,1.05,2.36
COc1ncc(CN2CC[C@@](C)(O)[C@H](Oc3cccc(F)c3)C2)cn1,6.63,13
CCc1nc(C2CCCN2Cc2nc(C3CC3)no2)no1 (configuration not stated),-4.58,-6.89
O=C(c1cccs1)N1CCC(O)(CN2CCc3ccccc3C2)C1 (configuration not stated),-5.2,-25.3
Cc1nccn1C1CCCN(C(=O)C2=NN(C)C(=O)CC2)C1 (configuration not stated),-1.52,19
CN(C)Cc1ccc(C2CCCCN2C(=O)c2cc(C3CC3)n[nH]2)cc1 (configuration not stated),-1.82,2.95
CC(=O)NCC(=O)N1C[C@H](OCc2cccnc2)[C@H]2COC[C@H]21,-1.31,-22.3
CCn1c(N)nc2cc(C(=O)NCc3ccccc3Cl)cnc21,6.55,-1.88
CCOCCN1CCN(Cc2nc(C3CC3)no2)CC1CC (configuration not stated),-4.28,9.42
c1coc(-c2noc(CN3CCCC(Cn4cncn4)C3)n2)c1 (configuration not stated),-6.28,-10.4
COc1cccc(CCNC(=O)CN2CCCC2c2noc(C)n2)c1 (configuration not stated),-0.962,22.4
O=C(Nc1ccc(CCN2CCC(O)CC2)cc1)C1CCOCC1,-1.86,-38.6
CCc1nc(CN2CCCC(NCc3ncc(C(C)(C)C)o3)C2)no1 (configuration not stated),5.85,2.13
CCC1=N[C@@]2(CC[C@@H]3CN(S(=O)(=O)N(C)C)C[C@@H]32)C(=O)N1CC(C)C,2,9.58
CN(C)Cc1nnc(C2CCN(C(=O)CCc3cccs3)CC2)n1C,-0.948,-11.1
COc1ccc(CNC(C)c2ccc3[nH]c(=O)[nH]c3c2)cc1 (configuration not stated),2.66,-13.7
O=C(Cc1c[nH]c2ccccc12)N1CCN(C(=O)c2ccoc2)CC1,7.22,-16.5
CCn1cc(NC(=O)NCc2ccc(CN3CCOCC3)cc2)cn1,3.24,-35.1
Cc1cnn(CC2CCCN2C(=O)c2cc3c(F)cccc3[nH]2)c1 (configuration not stated),4.86,-37.3
NS(=O)(=O)CCNC(=O)C1(c2ccc(Br)cc2)CC1,1.66,-28.2
Cc1nnc(N2CCCC3(CN(Cc4ccc(C)s4)CCO3)C2)o1 (configuration not stated),0.479,-45.3

Structure (SMILES),Percent Effect [1] [%],Percent Effect [2] [%]
COCCN1CC[C@@H](O)[C@@H]1Cc1ccccc1,1.19,-38.2
Cc1csc(C2CCCN(C(=O)c3cc(Cl)c[nH]3)C2)n1 (configuration not stated),-3.61,29.7
Cc1nc(C)n(C2CCCN(C(=O)c3cc4ccccc4n3C)C2)n1 (configuration not stated),-0.634,15
O=C(CN1CCCCC1Cn1cncn1)NCc1ccccn1 (configuration not stated),4.05,4.47
COc1cc(N2CCCC(c3nccn3CCN(C)C)C2)nc(N)n1 (configuration not stated),-3.58,23.8
Cn1nc(CNC(=O)C2COc3ccccc3O2)cc1C1CC1 (configuration not stated),6.34,17
Cc1cc(CN2CC[C@H]3C(=O)N(c4ccccc4)CCO[C@H]3C2)no1,-4.96,-8.26
CNS(=O)(=O)Cc1ccc(CNC(=O)Nc2cn[nH]c2)cc1,-0.228,-4.62
CCc1ccc(NC(=O)c2cnc(N3CCN(C)CC3)nc2C)cc1,-0.248,-28
Cc1noc([C@H]2CC[C@@H]3[C@@H](CCN3S(C)(=O)=O)O2)n1,2.38,-3.33
CNC(=O)c1cccc(C2CNCCN2C)c1 (configuration not stated),-2.1,-13.8
O=C(c1ccccn1)N1CCCC(c2nccn2CC2CCC2)C1 (configuration not stated),4.83,-29.9
O=C(O)c1nnn(-c2ccc(F)c(F)c2)c1-c1ccncc1,2.4,-13
CCc1cnc(CNc2ccc(C(=O)N3CCCC(C)C3)cc2C)o1 (configuration not stated),-5.74,21.6
Cc1nc(C)n(CC2CCCCN2Cc2ncc(C(C)(C)C)o2)n1 (configuration not stated),-7.07,-41
CC(C)C(=O)NC1CCN(Cc2cccc3c2OCCO3)CC1,-1.32,5.01
COc1c(CNC2CCCc3ccccc32)c(C)nn1C (configuration not stated),-1,13.6
CC(Cn1cccn1)NC(=O)CCc1ccc(S(N)(=O)=O)cc1 (configuration not stated),-2.91,11.3
c1cnc(OCc2nnc3n2CCN(CC2CC2)C3)nc1,1.75,4.75
Cc1cc(C2CCCN(C(=O)c3c(C)nn4cccnc34)C2)n[nH]1 (configuration not stated),-6.19,7.06
CC(C(=O)N1CCCN(Cc2ccc(C#N)cc2)CC1)n1ccnc1 (configuration not stated),-0.834,29.9
Cc1noc(C)c1CN1CCN(Cc2nccn2C)CC1,-5.33,-1.2
COCCC(=O)N1CCC2(CN(Cc3ccc(OC)c(F)c3)C2)C1,-0.524,-4.43
